Most compounds without a hit are left out; they make up all but 2.4% or so of the library.
CHO-K1 Ca antag – counter-screen for M1 antagonists: effect in parental CHO-K1 cells | 360,000 compounds, 0.6% hits | inhibition, % at 3 µM | AID 602250 | ATP-induced calcium, Fluo-8 fluorescence;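 active means inhibition above a per-plate cutoff, the plate's mean sample inhibition plus 3 SD, cut at about 24% in these data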
CHRM1 agonist – human M1 muscarinic receptor agonism | CHO-K1 hM1, Fluo-8 calcium fluorescence, agonist mode; 0% DMSO, 100% acetylcholine EC100 | P11229 | activation, % at 3 µM | 360,000 compounds, 0.33% hits;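 active means activation above the run's mean compound activation plus 3 SD, cut at about 16% in these data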;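 further: peak over basal fluorescence ratio within a 140 s kinetic read after compound addition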
Target sequence (P11229 whole entry, looked up): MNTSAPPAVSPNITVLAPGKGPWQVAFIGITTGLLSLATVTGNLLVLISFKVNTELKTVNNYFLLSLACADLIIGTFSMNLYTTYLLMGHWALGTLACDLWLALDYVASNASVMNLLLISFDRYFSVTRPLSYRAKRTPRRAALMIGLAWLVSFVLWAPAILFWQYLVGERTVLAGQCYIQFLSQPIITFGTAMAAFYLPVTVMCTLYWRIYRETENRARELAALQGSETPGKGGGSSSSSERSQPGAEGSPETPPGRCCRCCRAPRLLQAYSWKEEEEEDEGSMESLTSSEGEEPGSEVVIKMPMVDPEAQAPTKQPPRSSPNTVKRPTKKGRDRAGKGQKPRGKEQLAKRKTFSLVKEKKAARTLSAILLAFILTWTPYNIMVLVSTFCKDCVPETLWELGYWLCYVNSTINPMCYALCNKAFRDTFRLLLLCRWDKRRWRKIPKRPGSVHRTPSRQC
CHO-K1 Ca ag – M1 agonist counterscreen hit in parental CHO-K1 cells | activation, % at 3 µM | 360,000 compounds, 0.48% hits | Fluo-8 calcium fluorescence; scaled to maximal ATP response, vehicle zero; in the data active means activation above about 15%;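 further: untransfected CHO-K1 host cells lacking M1 receptor as counterscreen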
CHO-K1 Ca PAM – nonselective activator or artifact in parental CHO-K1 calcium assay; ATP EC20, Fluo-8 calcium fluorescence; 0% at ATP EC20, 100% at ATP max; activation, % at 3 µM; 360,000 compounds, 0.02% hits; AID 602247;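 active means activation above the run cutoff, the mean activation of all test compounds plus 3 SD, cut at about 40% in these data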;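 further: peak over basal fluorescence ratio in a 140 s read after ATP addition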
CHRM1 antagonist – human CHRM1 antagonism. AID 588852. 360,000 compounds, 1.3% hits. inhibition, % at 3 µM. P11229. CHO-K1 hM1, Fluo-8 calcium fluorescence, ACh EC80 antagonist;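 active means percent inhibition above its own plate's cutoff, namely the mean of that plate's compound wells plus 3 SD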;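 further: peak over basal fluorescence ratio during 140 s after agonist addition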
M1 PAM – potentiates human M1 receptor response to acetylcholine; CHO-K1 hM1, Fluo-8 calcium fluorescence, ACh EC20; 0% = ACh EC20, 100% = maximal ACh; activation, % at 3 µM; AID 588819; 360,000 compounds, 0.088% hits; P11229; in the data active means activation above about 19%, passing the limit was not always enough
Numbers stand for hits; i = inactive; nt = not tested or not shown; ! = repeats disagree.

SMILES | CHO-K1 Ca antag | CHRM1 agonist | CHO-K1 Ca ag | CHO-K1 Ca PAM | CHRM1 antagonist | M1 PAM
CC=C(CC)C1(CC)C(=O)NC(=S)NC1=O | i | i | i | i | i | i
C[C@]12CC[C@H](O)CC1=CCC1C2CC[C@@]2(C)C1C[C@@H]1CC(=O)O[C@@H]12 (some centres not stated) | i | i | i | i | i | i
C[C@]12CC(=O)CC1CCC1C2CC[C@@]2(C)C1CC[C@@H]2O (some centres not stated) | i | i | i | i | i | i
CCOC(=O)c1[nH]c2ccc(OC)cc2c1C(SCC(=O)O)c1ccc(C(F)(F)F)cc1 (configuration not stated) | i | i | i | i | i | i
c1cc2c(cc1N1CCCCC1)C1CC2CCN1 (configuration not stated) | i | i | i | i | i | i
CN(C)c1ccc(/C=C/[N+](=O)[O-])cc1 | i | i | i | i | 41.1 | i
O=c1[nH]c(=O)n(Cc2ccco2)c(O)c1C=NC1CCN(Cc2ccccc2)CC1 | i | i | i | i | i | i
C[C@]12CCC3C(CC[C@H]4C[C@H](O)[C@H](O)C[C@]34C)C1CC[C@@H]2O (some centres not stated) | i | i | i | i | i | i
CSCCC(c1nnnn1C1CCCC1)N1CCC(n2c(=O)[nH]c3ccccc32)CC1 (configuration not stated) | i | i | i | i | i | i
CCN(CC)c1ccc(C=C2C(=O)N(C)C(=S)N(C)C2=O)o1 | i | i | i | i | i | i
COc1cc(C)c(CNCCc2c[nH]c3ccccc23)cc1C | i | i | 16 | i | i | i
COc1ccc(C2=NS(=O)(=O)N(C)C(C(=O)N3CCC4(CC3)OCCO4)=C2)cc1OC | i | i | i | i | i | i
OC(Cc1ccccc1)(c1ccccc1)C1CN2CCC1CC2 (configuration not stated) | i | i | i | i | 98 | i
OC(c1ccccc1)(c1ccc(Cl)cc1)C1CN2CCC1CC2 (configuration not stated) | i | i | i | i | 100 | i
CCN(CC)c1ccc(/C=C2\C(=O)NC(=S)N(c3ccc(OC)cc3OC)C2=O)o1 | i | i | 23 | i | i | i
COc1cc(Br)cc(CN2CCN(C)CC2)c1O | i | i | i | i | 59.3 | i
CCOC(=O)[C@]12Cc3c(cc(OC)c(OC)c3OC)[C@H]1N(C)C(=O)c1cc(OC)ccc12 | i | nt | i | i | nt | nt
CC1CC(OC(=O)c2ccccc2)CC(C)N1C (configuration not stated) | i | i | i | i | 42 | i
CN(C)c1ccc(/C=C/C=C/c2sc3ccccc3[n+]2C)cc1 | i | i | i | i | i | i
CN(C(=O)COC(=O)c1cn(C)c2ccccc12)C1CCCCC1 | i | i | i | i | i | i
O=C(O)C1CN2CCC1CC2 (configuration not stated) | i | 25 | i | i | i | i
CC1(C)OC(c2ccccc2)=C/C(=C/C=C2C(=O)NC(=O)NC2=O)O1 | i | 16.6 | i | i | i | i
NNC(N)=O | i | 16.2 | i | i | i | i
N[C@H](CO)Cc1ccccc1 | i | i | i | i | i | i
C=CC1CN2CCC1CC2C(OC(C)=O)c1ccnc2ccc(OC)cc12 (configuration not stated) | i | i | i | i | i | i
SMILES | CHO-K1 Ca antag | CHRM1 agonist | CHO-K1 Ca ag | CHO-K1 Ca PAM | CHRM1 antagonist | M1 PAM
CCN(CC)c1ccc(/C=C2\C(=O)NC(=S)N(C)C2=O)o1 | i | i | 19 | i | i | i
CCOc1cc2c(cc1OCC)-n1cccc1C(c1ccccc1OC)NC2 (configuration not stated) | i | i | i | i | i | i
CN1CCN(CCOC2c3ccccc3CSc3ccc(Cl)cc32)CC1 (configuration not stated) | i | i | i | i | 99.3 | i
CCc1nc(N2CCNCC2)c(C#N)c2c1CSC(C)(C)C2 | i | i | i | i | 47.1 | i
OC(c1ccccc1)(c1ccccc1)C1CN2CCC1CC2 (configuration not stated) | i | i | i | i | 98 | i
O=C(c1cccs1)C1CN2CCC1CC2 (configuration not stated) | i | i | i | i | 38 | i
CCOC(=O)[C@]12Cc3c(cc(OC)c(OC)c3OC)[C@H]1N(C(C)C)C(=O)c1ccccc12 | i | nt | i | i | nt | nt
O=[N+]([O-])c1ccc(Cl)c([N+](=O)[O-])c1 | i | i | i | i | i | i
CC(=O)Nc1ccc(OC(=O)N2CCCCC2)cc1 | i | i | i | i | i | i
CCOC(=O)[C@]12Cc3cc(Cl)ccc3[C@H]1N(C1CCCCC1)C(=O)c1cc(OC)ccc12 | 33.1 | nt | i | i | nt | nt
O=C(c1cccs1)N1CCC(C(=O)O)(c2ccccc2)CC1 | i | i | i | i | i | i
CC(C)(C)C(=O)N1Cc2cc(N3CCOCC3)ccc2-n2nncc2C1 | i | i | i | i | i | i
CCOP(=O)(OCC)C(NC(=O)c1ccccc1)C(Cl)(Cl)Cl (configuration not stated) | 24 | i | i | i | i | i
Oc1c(Cl)cccc1Cc1cc(Cl)cc(Cl)c1O | i | i | i | i | 41.1 | i
COC(=O)C1=C(c2cccc(C#N)c2)C[C@@H]2CC[C@H]1N2C(=O)NCc1ccco1 | i | i | i | i | i | i
c1ccc(C2CN3CCC2CC3)cc1 (configuration not stated) | i | i | i | i | 41 | i
CCOC(=O)c1ccc(N=Cc2c(O)n(-c3ccc(OC)cc3)c(=S)[nH]c2=O)cc1 | i | i | i | i | 34.4 | i
CC[N+](CC)(CC)CCCOC(=O)C(O)(c1ccccc1)C1CCCCC1 (configuration not stated) | i | i | i | i | 99 | i
CC[n+]1c(/C=C/C=C/c2ccc(N(C)C)cc2)sc2ccccc21 | 34 | i | i | i | 69 | i
Clc1ccc2c(c1)C(OC1CN3CCC1CC3)c1ccccc1CS2 (configuration not stated) | i | i | i | i | 99.9 | i
Cc1nc2ncnn2c(C)c1CCC(=O)N1CCC2(CC1)OCCO2 | i | i | i | i | i | i
CCOC(=O)[C@]12Cc3cc(C)ccc3[C@H]1N(C1CCCCC1)C(=O)c1cc(OC)ccc12 | 25 | nt | i | i | nt | nt
COC(=O)c1ccc(NC(=O)CSc2nc3ccc(N4C(=O)C5C6C=CC(C6)C5C4=O)cc3s2)cc1 (configuration not stated) | i | i | i | i | 44.5 | i
CSCCC(c1nnnn1C1CCCCC1)N1CCC(n2c(=O)[nH]c3ccccc32)CC1 (configuration not stated) | i | i | i | i | 33.7 | i

From PubChem
